These results are taken from PubChem BioAssay (EPA / NIEHS).

Values joined by “and” are separate entries in the source; they are usually repeats but may differ in a detail not shown here. Identical values can stand only once. Active and inactive are the calls of the source. The calls were made as follows: active = hit-call score of the fitted dose curve at least 0.9, where 1 is the maximum; inactive = score below 0.9.

Read-out in this assay: Interleukin 17A (IL17A), IL17A (gene 3605)
Kind of assay: BSK_BT_xIL17A: BioMAP Diversity Plus: BT Assay for Interleukin 17A (IL17A) Biomarker Activity (AID 2284229). Particulars: primary human B cells with PBMC. As for the experimental part:
BSK_BT is a cell-based, multiplexed-readout assay that uses B cell and peripheral blood mononuclear cells, a human vascular primary cell co-culture, with measurements taken at 24 hours after chemical dosing in a microplate: 96-well plate.BSK_BT_xIL17A is an assay component measured in the BSK_BT assay. It measures secreted IL-17A related to regulation of gene expression using LumineX xMAP technology.Data from the assay component BSK_BT_xIL17A was analyzed at the endpoint, BSK_BT_xIL17A, in the positive analysis fitting direction relative to DMSO as the negative control and baseline of activity. Using a type of cytokine quantitation reporter, gain or loss-of-signal activity can be used to understand protein changes. To generalize the intended target to other relatable targets, this assay endpoint is annotated to the 'cytokine' intended target family, where the subfamily is 'interleukins'.
The levels of cell surface (or secreted, indicated by the prefix "s") biomarker endpoints were measured by ELISA. Overt cytotoxicity to cells in confluent adherent cultures (all systems other than the BT system) was assessed by measuring total protein levels using sulforhodamine B (SRB) staining in parallel cultures at the time of biomarker measurements, indicated as SRB endpoints. For proliferation assays for adherent cell types, individual cell types are cultured at sub-confluence and relative cell numbers quantified by SRB staining at time points optimized for each system (48 h: 3C and CASM3C systems; 72 h: BT and HDF3CGF systems; 96 h: SAg system). SRB was performed by staining cells with 0.1% SRB after fixation with 10% TCA and reading wells at 560 nm.Viability and proliferation of PBMC (T cells) was quantified by Alamar Blue reduction for the SAg and BT systems. For PBMC viability (referred to as PBMC Cytotoxicity within the assay endpoint names), cells were plated (75,000/well in a 96-well plate) and then chemical samples added for 1 h before addition of activators, SEB and TSST-1 (20 ng/mL final concentration each). Cells were incubated for 90 h. Then, Alamar Blue (20 uL/well) (Invitrogen, Cat DAL1100) was added for 6 h, and the plates were read with a fluorescence microplate reader at 546/580 nm (excitation/emission). For PBMC proliferation, cells were plated and activated as above but incubated for only 16 h prior to addition of Alamar Blue. Plates were read after 6 h.
Regarding `C[C@]12CC[C@H]3C(=CCc4cc(O)ccc43)[C@@H]1CCC2=O`, the outcome was inactive. On to `O=S(=O)(OCC(F)(F)F)C(F)(F)C(F)(F)C(F)(F)C(F)(F)F`, for which the outcome was inactive. Turning to `Cc1ccc(O)c(-n2nc3ccccc3n2)c1`, the result was inactive. With `NC(=O)C(F)(F)C(F)(F)C(F)(F)C(F)(F)C(F)(F)C(F)(F)C(F)(F)F`, the result was inactive. Turning to `Nc1cc([N+](=O)[O-])cc(Cl)c1O`, the result was inactive. For the molecule `OCCCCC(F)(F)C(F)(F)C(F)(F)C(F)(F)F`, the outcome was inactive.

Regarding `OCC(O)CC(F)(F)C(F)(F)C(F)(F)C(F)(F)C(F)(F)C(F)(F)C(F)(F)C(F)(F)F` (stereo not given), the result was inactive. For `NC(=O)C(F)(F)C(F)(F)C(F)(F)C(F)F`, the result was inactive.

The term AC50 denotes the midpoint of the concentration-response curve, whichever way the signal moves. `OCC(F)(F)C(F)(F)C(F)(F)C(F)(F)C(F)(F)C(F)(F)C(F)(F)C(F)(F)CO`: the AC50 is 51.3 µM (active) and 19.6 µM (active). With `FC(F)(F)C(F)(F)C(F)(F)C(F)(F)C(F)(F)C(F)(F)CC[Si](Cl)(Cl)Cl`, the outcome was inactive.

For the molecule `NC(O)(C(F)(F)F)C(F)(F)F`, the result was inactive. `CN(C(=O)C(F)(F)C(F)(F)C(F)(F)F)[Si](C)(C)C`: the result was inactive. With `Brc1nc2ccccc2s1`, the result was inactive.

Consider `O=S(=O)(O)CCC(F)(F)C(F)(F)C(F)(F)C(F)(F)F`, for which the outcome was inactive. Take `O=C(O)C(F)(F)C(F)(F)C(F)(F)OC(F)(C(F)(F)F)C(F)(F)F`: the outcome was inactive. Take `Cc1cc(O)c(C(C)(C)C)cc1C(C)(C)C`: the AC50 was 20 µM (active). For `C[Si](Cl)(Cl)CCC(F)(F)C(F)(F)C(F)(F)C(F)(F)C(F)(F)C(F)(F)F`, the result was inactive. Still for that read-out and setting: as for `NS(=O)(=O)C(F)(F)C(F)(F)C(F)(F)C(F)(F)C(F)(F)C(F)(F)F`, the entry is “inactive”. Still for that read-out and setting: in the case of `FC(F)(F)C(F)(F)C(F)(F)CC1CO1` (stereo not given) it was “inactive”; in that of `CC(C)CCCC(C)CCO` (stereo not given), “inactive”; in that of `Cc1cc(C)c(O)c(C(C)(C)C)c1`, “inactive”. As for `O=C(O)CCC(F)(F)C(F)(F)C(F)(F)F`, the outcome was inactive.

For the molecule `O=C(Cl)C(F)(F)C(F)(F)C(F)(F)C(F)(F)C(F)(F)C(F)(F)F`, the outcome was inactive. In the case of `CC1=CC2C3C=CC(C3)C2C1C` (stereo not given), the result was inactive.

With `OCC(O)CC(F)(F)C(F)(F)C(F)(F)C(F)(F)F` (stereo not given), the result was inactive.

As for `CCOC(C=C(C)CCC=C(C)C)OCC`, the result was inactive. For the molecule `C=CC(=O)OCC(F)(F)C(F)(F)C(F)(F)COC(=O)C=C`, the AC50 is 8.47 µM (active) and 6.45 µM (active). Regarding `CCOC(=O)CC(=O)C(F)(F)C(F)(F)F`, the result was inactive. As to `O=C(c1ccccc1)c1ccc(O)cc1O`, the outcome was inactive. Turning to `OCCCC(F)(F)C(F)(F)C(F)(F)C(F)(F)C(F)(F)C(F)(F)C(F)(F)C(F)(F)F`, the AC50 is 22.9 µM (active) and 21.7 µM (active). Take `NC(=O)C(F)(F)C(F)(F)C(F)(F)C(F)(F)C(N)=O`: the outcome was inactive. Turning to `O=C(O)C(F)(F)OC(F)(F)C(F)(F)OC(F)(F)C(F)(F)OC(F)(F)F`, the outcome was inactive. Regarding `NCC(F)(F)C(F)(F)C(F)(F)C(F)(F)C(F)(F)C(F)(F)C(F)(F)C(F)(F)F`, the outcome was inactive. Regarding `Cc1cnccn1`, the result was inactive. With `FC(F)(F)C(F)(F)C(F)(F)C(F)(F)C(F)(F)C(F)(F)C(F)(F)CCI`, the result was inactive. `O=C=Nc1cccc2c(N=C=O)cccc12`: the outcome was inactive. As for `CO[Si](C)(CCC(F)(F)C(F)(F)C(F)(F)C(F)(F)C(F)(F)C(F)(F)F)OC`, the result was inactive.

On to `CCN(CC)c1ccc2c(c1)Oc1cc(N(CC)CC)ccc1C21OC(=O)c2ccccc21`, for which the outcome was inactive.

Consider `NC(=O)C(F)(F)C(F)(F)C(F)(F)F`, for which the result was inactive. Consider `O=C(O)C(F)(F)C(F)(F)C(F)(F)C(F)(F)C(F)(F)C(F)(F)C(F)F`, for which the result was inactive.
